Compound activity: PubChem BioAssay, several laboratories
Shown are actives, neighbours in structure and some others; about 4.8% of the full set was active somewhere.
APP 5'UTR act: activators of APP 5'UTR luciferase reporter, primary screen, SH-SY5Y cells; SH-SY5Y APP 5'UTR luciferase reporter, luminescence; zero percent = DMSO vehicle wells; activation, % at 2 µM; actives 1% (n = 190,000); AID 1276, 2008;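 active = activation above a set limit, based on mean plus 3 SD of controls, cut at about 140% in these data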
Hsp70 act: Hsp70 transcriptional activators, primary screen, cell-based, HeLa, Hsp70 promoter luciferase, luminescence, 10 µM. actives 0.04% (n = 200,000). HeLa Hsp70 promoter luciferase reporter; scaled: vehicle 0, proteasome-inhibitor control 100%. activation, % at 10 µM;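 active = activation above the mean across all tested compounds plus 3 SD, cutoff set per campaign, cut at about 5.5% in these data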;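 note: 100% = MG132 at 30 µM as the positive control and 0% = DMSO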
NF-kB neuron act: activators of NF-kB expression in neurons, primary screen, cell-based, HTS | AID 1239, 2008 | human neuronal cells, NF-kB reporter expression; hits give high values | fold change at 12.5 µM | actives 1.6% (n = 190,000); in the data active = fold change above about 3.3
Wee1 stabilizer: Wee1 degradation inhibitors, primary screen, cell-based, HeLa, Wee1K328M-luciferase, luminescence. Wee1-like protein kinase (Homo sapiens), P30291. HeLa Luc-Wee1K328M stability; 100% = proteasome inhibitor MG132 effect. reporter increase, % at 5 µM. actives 1.2% (n = 220,000). AID 1321, 2008;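 active = activation above the mean of all tested compounds plus 3 SD, set per screening run, cut at about 8.8% in these data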;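 note: cells exposed to compound for 20 h before luminescence read; 0% = DMSO alone and 100% = MG132 at 30 µM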
Target sequence (P30291 whole entry K328M): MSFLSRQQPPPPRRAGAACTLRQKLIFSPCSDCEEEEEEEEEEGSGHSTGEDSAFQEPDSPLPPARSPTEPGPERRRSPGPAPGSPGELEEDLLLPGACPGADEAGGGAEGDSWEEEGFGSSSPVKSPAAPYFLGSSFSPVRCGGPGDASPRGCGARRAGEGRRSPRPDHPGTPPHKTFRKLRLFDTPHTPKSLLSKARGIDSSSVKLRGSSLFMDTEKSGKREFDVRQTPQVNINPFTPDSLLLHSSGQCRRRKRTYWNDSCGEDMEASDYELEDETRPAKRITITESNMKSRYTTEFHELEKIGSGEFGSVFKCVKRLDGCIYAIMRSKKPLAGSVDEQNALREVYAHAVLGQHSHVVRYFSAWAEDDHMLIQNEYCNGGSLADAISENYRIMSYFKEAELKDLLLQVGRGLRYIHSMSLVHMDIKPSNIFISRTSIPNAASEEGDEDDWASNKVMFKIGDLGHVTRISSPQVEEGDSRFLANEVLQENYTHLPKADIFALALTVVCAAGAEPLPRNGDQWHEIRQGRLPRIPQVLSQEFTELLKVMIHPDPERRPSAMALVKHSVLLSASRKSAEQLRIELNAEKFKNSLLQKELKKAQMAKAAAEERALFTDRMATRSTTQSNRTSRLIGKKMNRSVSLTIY
STAT1 activator: STAT1 signaling activators, primary screen, cell-based, HTS, luciferase reporter. NIH 3T3 STAT1-luciferase reporter, IFN-gamma, luminescence; 100% = IFN-gamma alone, no compound. activation (% of control), % at 5.5 µM. actives 2.6% (n = 200,000);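 active = activation above the screen-wide mean activation plus 3 SD, cut at about 130% in these data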;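 note: raw ratio to IFN-gamma control signal so 100% means no change and 0% no light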
APP transl inh: inhibitors of APP translation via 5'UTR reporter, primary screen, APP 5'UTR luciferase, SH-SY5Y cells; actives 0.82% (n = 190,000); SH-SY5Y APP 5'UTR-luciferase reporter, luminescence; inhibition, % at 2 µM;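 active = inhibition above a set limit, derived from the sample mean plus 3 SD, cut at about 45% in these data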
* hit, by the source's call; nt = no result given.

SMILES	APP 5'UTR act	Hsp70 act	NF-kB neuron act	Wee1 stabilizer	STAT1 activator	APP transl inh
CCOc1ccc(/C=C\C(C)=N\O)cc1	121.2	-0.1	5.14*	7.5	127.7	-121.2
CCC(=O)Nc1nc2n(n1)C(c1ccc(OC)cc1)C=C(c1ccccc1)N2 (centres undefined)	7.8	-0.2	1.03	-1.6	91.2	-7.8
COC(=O)C(/C=N/OCc1ccc([N+](=O)[O-])cc1)NC(=O)c1ccccc1 (centres undefined)	-3.5	-0.4	1.05	1.4	93.8	3.5
N/C(=N\OC(=O)c1ccc(Cl)cc1)c1ccc(Cl)cc1	nt	0.1	3.13	-1.8	112.0	nt
CC(C(=O)O)c1ccc(N2Cc3ccccc3C2=O)cc1 (centres undefined)	74.3	-0.3	6.15*	-0.9	144.7*	-74.3
Cc1cc(-c2csc(NC(=O)c3cccc(S(=O)(=O)N(C)C)c3)n2)c(C)n1-c1ccccc1	28.2	-0.3	0.76	-1.8	102.8	-28.2
O=C(Nc1ccc(N2CCCC2)c(Cl)c1)c1ccco1	285.9*	-0.1	8.28*	-0.3	142.9*	-211.1
CN(C)c1ccc(N=Cc2nc(-c3ccccc3)oc2OC(=O)c2ccccc2)cc1	155.2*	0.1	2.04	0.0	122.0	-155.2
O=C(CSc1nnc(-c2ccco2)o1)c1ccccc1	18.3	0.6	1.71	-1.7	107.9	-18.3
O=C(Nc1nnc(C(F)(F)F)s1)c1ccc(Br)s1	31.3	-0.5	1.08	9.8*	59.9	-31.3
Oc1ccc(CN2CCCCC2)c2cccnc12	-88.1	0.0	10.6*	-2.4	99.1	88.1*
O=C1CC(c2ccccc2)=Nc2ccccc2N1	0.1	-0.1	1.56	1.1	96.0	-0.1
CNc1oc(-c2ccc(Cl)cc2)nc1C#N	33.6	-0.2	2.32	4.9	132.3*	-33.6
Cc1ccc(S(=O)(=O)N2CCOCC2)cc1C(=O)NCCN1C(=O)S/C(=C\c2ccccc2Cl)C1=O	8.2	-0.4	0.91	-3.7	92.8	-8.2
CCN1CCN(C(=S)c2ccc(OC)cc2)CC1	-3.0	-0.5	1.18	-1.9	95.8	3.0
O=C(NC(=S)Nc1ccc(Br)cn1)c1cccs1	195.1*	0.8	3.97*	3.4	204.1*	-195.1
Cc1cc(C(=O)Nc2ccc3c(c2)OCCO3)c(C)o1	132.2	0.5	4.63*	4.7	130.3*	-132.2
COc1ccc(/C=N/NC(N)=S)cc1OC(=O)c1cccc2ccccc12	19.0	-0.2	0.91	0.8	129.6*	-19.0
CCOC(=O)C(=O)N=Nc1c(O)n(C)c2ccccc12	2.9	-0.1	1.27	1.9	109.1	-2.9
CC(C)(O)C#Cc1ccc(C(=O)NC2CCCCC2)s1	34.5	0.0	1.91	3.2	122.6	-34.5
CCc1ccc2c(c1)C(O)(CC(=O)c1cccs1)C(=O)N2 (centres undefined)	14.8	0.1	0.96	9.8*	100.7	-14.8
CCSc1ccc(-c2cccc([N+](=O)[O-])c2)nn1	27.9	0.3	1.05	-0.3	137.3*	-27.9
Cc1cc(C(=O)CN2C(=O)c3ccccc3S2(=O)=O)c(C)n1CC1CCCO1 (centres undefined)	-86.0	-0.6	0.32	-4.0	26.9	86.0*
CC(=O)Oc1oc(-c2ccccc2)nc1/C=N/c1ccccn1	58.2	0.0	1.31	0.6	129.0*	-58.2
CCc1ccc2oc(-c3cc(N)ccc3O)nc2c1	186.9*	-0.2	4.02*	9.5*	79.5	-186.9
SMILES	APP 5'UTR act	Hsp70 act	NF-kB neuron act	Wee1 stabilizer	STAT1 activator	APP transl inh
CCOC(=O)C(NC(=O)c1ccccc1)=C(C)C	-2.4	0.3	1.15	0.7	99.3	2.4
COc1ccc(/C=C/C(=O)NC(=S)NNC(=O)c2cc(OC)c(OC)c(OC)c2)cc1	nt	nt	nt	-2.9	nt	nt
Oc1ccc(Br)cc1CNn1cnnc1	-3.6	-0.2	1.4	-1.6	97.6	3.6
CCC(C)/C(C)=N/NC(=O)c1ccc(COc2ccc(Cl)c(C)c2)cc1 (centres undefined)	7.2	0.4	1.54	-2.9	129.9*	-7.2
COc1cccc(N/C=C/c2onc(C)c2[N+](=O)[O-])c1	145.5*	-0.2	1.5	-1.0	143.7*	-145.5
COc1ccc(CCCc2nc3ccccc3[nH]2)cc1	nt	nt	nt	9.9*	nt	nt
Cc1ccccc1C(=O)/C(C#N)=N/Nc1c(C)n(C)n(-c2ccccc2)c1=O	-67.7	-0.2	1.44	5.2	100.0	67.7*
Cc1cc(C)n(CC(=O)NC2CCCCC2)n1	1.5	0.1	1.23	-1.4	101.7	-1.5
O=C1NC2(Nc3ccccc31)C(=O)Nc1ccc(Br)cc12 (centres undefined)	16.0	0.0	0.95	1.1	99.6	-16.0
COC(=O)c1ccccc1NC(=O)CCc1ccccc1	16.0	-0.2	1.02	7.2	107.1	-16.0
CN(C)CCOc1cc(Cl)cc(Cl)c1	14.7	-0.4	4.25*	4.7	95.7	-14.7
CC(=O)Nc1ccccc1C(=O)C(=O)Nc1cccc(F)c1	10.8	-0.1	nt	2.8	119.7	-10.8
Cc1ccc2cc(C#N)c(NCc3ccccc3)nc2c1	-9.6	0.0	1.06	0.0	100.8	9.6
COc1ccc(CNc2nc3ccccc3n2C)c(OC)c1	119.8	0.5	3.43*	7.0	107.5	-119.8
COc1ccc2nc3ccccc3nc2c1N	nt	nt	nt	9.0*	nt	nt
O=C(O)c1ccccc1S	10.9	-0.2	1.08	11.8*	98.2	-10.9
CC(C)CC(=O)NC(=S)Nc1ccc(N2CCCC2)c(Cl)c1	nt	nt	nt	10.1*	nt	nt
CC(C)c1cc(CNC(=O)CCc2nnc(CCCc3ccccc3)o2)on1	27.2	-0.1	2.26	1.1	111.6	-27.2
Cc1cc(NC(=O)Cn2c(=O)n(CCCCC(=O)NC3CCN(Cc4ccccc4)CC3)c(=O)c3ccccc32)n[nH]1	9.2	0.1	1.06	5.8	99.5	-9.2
CC1C(=O)NN=C1C(=O)N/N=C\c1ccc(O)cc1O (centres undefined)	71.8	-0.2	0.88	2.5	97.2	-71.8
COCCn1nnnc1C(CC(C)C)N1CCN(c2ccccc2)CC1 (centres undefined)	7.0	-0.3	1.43	2.8	97.5	-7.0
Clc1ccccc1Nc1nnc(-c2ccncc2)s1	160.4*	-0.4	4.21*	0.8	130.6*	-160.4
COc1ccc2c(c1OC)C(=O)N1c3ccccc3COC21 (centres undefined)	81.9	-0.1	4.4*	3.9	147.7*	-81.9
Cc1cc2c(cc(C(=O)OCC(=O)NCc3cccs3)n2C(C)C)o1	-74.7	-0.1	1.5	6.4	108.6	74.7*
